Results from PubChem BioAssay AID1159580 (chemical genetic matrix, 2015).
Out of some 5,500 compounds screened, about 2,000 (36%) were called active. Inconclusive results (about 18%) are left out. Cut-off read from the data, not from the text of the source: active = normalized growth mostly below about 0.91 (no sharp cut-off); inconclusive = no clear call, values can overlap the other calls; inactive = mostly above about 0.92. Some of the results follow.

Assay: chemical genetic growth profiling, strain panel (AID 1159580);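 note: tested at 20 µM; growth read once vehicle control cultures reached saturation at 30 °C; 1 = growth at the plate median or of vehicle wells; lower values mean less growth of the strain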
Settings: growth OD

Measured: normalized growth

COc1cc2c3cc1Oc1cc(ccc1O)C[C@@H]1c4c(cc(OC)c(O)c4Oc4ccc(cc4)C[C@@H]3N(C)CC2)CC[N+]1(C)C
inactive: S. cerevisiae deletion strains, locus YKL009W, strain mrt4, active compounds read low 1.04 | S. cerevisiae deletion strains, locus YKL068W, active compounds read low 0.997 | S. cerevisiae deletion strains, locus YKL085W, strain MDH1 (second series), active compounds read low 0.988 | S. cerevisiae deletion strains, locus YKL085W, strain MDH1, active compounds read low 0.988 | S. cerevisiae deletion strains, locus YKL160W, strain elf1, active compounds read low 1.04 | S. cerevisiae deletion strains, locus YKL190W, strain CNB1, active compounds read low 1.01 | S. cerevisiae deletion strains, locus YKR001C, strain vps1, active compounds read low 1.01 | S. cerevisiae deletion strains, locus YKR026C, strain gcn3, active compounds read low 1 | S. cerevisiae deletion strains, locus YKR091W, strain srl3, active compounds read low 0.999 | S. cerevisiae deletion strains, locus YLL001W, strain dnm1, active compounds read low 1.04 | S. cerevisiae deletion strains, locus YLL026W, active compounds read low 1.01 | S. cerevisiae deletion strains, locus YLL041C, strain sdh2, active compounds read low 1 | S. cerevisiae deletion strains, locus YLR027C, strain aat2, active compounds read low 1.02 | S. cerevisiae deletion strains, locus YLR039C, strain RIC1, active compounds read low 1.09 | S. cerevisiae deletion strains, locus YLR058C, strain SHM2, active compounds read low 1.01 | S. cerevisiae deletion strains, locus YLR102C, strain apc9, active compounds read low 1 | S. cerevisiae deletion strains, locus YLR113W, strain HOG1, active compounds read low 0.996 | S. cerevisiae deletion strains, locus YLR221C, strain rsa3, active compounds read low 0.966 | S. cerevisiae deletion strains, locus YLR258W, strain gsy2, active compounds read low 0.988 | S. cerevisiae deletion strains, locus YLR262C, strain YPT6 (second series), active compounds read low 1.04 | S. cerevisiae deletion strains, locus YLR262C, strain YPT6, active compounds read low 1.06 | S. cerevisiae deletion strains, locus YLR268W, strain sec22, active compounds read low 1.04 | S. cerevisiae deletion strains, locus YLR320W, strain mms22, active compounds read low 0.967 | S. cerevisiae deletion strains, locus YLR330W, strain CHS5, active compounds read low 1.01 | S. cerevisiae deletion strains, locus YLR342W, strain FKS1 (second series), active compounds read low 0.999 | S. cerevisiae deletion strains, locus YLR342W, strain FKS1, active compounds read low 1.02 | S. cerevisiae deletion strains, locus YLR357W, strain rsc2, active compounds read low 0.958 | S. cerevisiae deletion strains, locus YLR370C, strain arc18, active compounds read low 1.01 | S. cerevisiae deletion strains, locus YLR371W, strain rom2, active compounds read low 1.01 | S. cerevisiae deletion strains, locus YLR384C, strain iki3, active compounds read low 1 | S. cerevisiae deletion strains, locus YLR418C, strain cdc73, active compounds read low 0.986 | S. cerevisiae deletion strains, locus YML016C, strain PPZ1, active compounds read low 1.01 | S. cerevisiae deletion strains, locus YML032C, strain rad52, active compounds read low 0.981 | S. cerevisiae deletion strains, locus YML120C, strain ndi1, active compounds read low 1.03 | S. cerevisiae deletion strains, locus YML124C, strain tub3, active compounds read low 0.999 | S. cerevisiae deletion strains, locus YMR058W, strain fet3, active compounds read low 1 | S. cerevisiae deletion strains, locus YMR078C, strain ctf18, active compounds read low 1.01 | S. cerevisiae deletion strains, locus YMR125W, strain sto1, active compounds read low 0.993 | S. cerevisiae deletion strains, locus YMR129W, active compounds read low 0.98 | S. cerevisiae deletion strains, locus YMR205C, strain PFK2, active compounds read low 1.03 | S. cerevisiae deletion strains, locus YMR223W, strain ubp8, active compounds read low 0.994 | S. cerevisiae deletion strains, locus YMR231W, strain pep5, active compounds read low 0.993 | S. cerevisiae deletion strains, locus YMR307W, strain GAS1, active compounds read low 1.06 | S. cerevisiae deletion strains, locus YNL067W, strain RPL9B, active compounds read low 1.04 | S. cerevisiae deletion strains, locus YNL071W, strain lat1, active compounds read low 0.969 | S. cerevisiae deletion strains, locus YNL128W, strain TEP1, active compounds read low 1.02 | S. cerevisiae deletion strains, locus YNL183C, strain NPR1, active compounds read low 0.948 | S. cerevisiae deletion strains, locus YNL209W, strain ssb2, active compounds read low 0.982 | S. cerevisiae deletion strains, locus YNL233W, strain BNI4, active compounds read low 1.03 | S. cerevisiae deletion strains, locus YNL248C, strain rpa49, active compounds read low 0.926 | S. cerevisiae deletion strains, locus YNL250W, strain rad50, active compounds read low 1.01 | S. cerevisiae deletion strains, locus YNL271C, strain bni1, active compounds read low 1.01 | S. cerevisiae deletion strains, locus YNL298W, strain CLA4, active compounds read low 1 | S. cerevisiae deletion strains, locus YNL307C, strain MCK1, active compounds read low 1.01 | S. cerevisiae deletion strains, locus YNL322C, strain KRE1 (second series), active compounds read low 0.984 | S. cerevisiae deletion strains, locus YNL322C, strain KRE1, active compounds read low 0.999 | S. cerevisiae deletion strains, locus YNR049C, strain mso1, active compounds read low 0.99 | S. cerevisiae deletion strains, locus YNR052C, strain pop2, active compounds read low 1.01 | S. cerevisiae deletion strains, locus YOL006C, strain TOP1, active compounds read low 1.1 | S. cerevisiae deletion strains, locus YOL012C, strain htz1 0.91 | S. cerevisiae deletion strains, locus YOL147C, strain pex11, active compounds read low 0.995 | S. cerevisiae deletion strains, locus YOR001W, strain rrp6, active compounds read low 1.02 | S. cerevisiae deletion strains, locus YOR061W, strain CKA2, active compounds read low 1.01 | S. cerevisiae deletion strains, locus YOR069W, strain VPS5, active compounds read low 1.01 | S. cerevisiae deletion strains, locus YOR070C, strain gyp1, active compounds read low 0.993 | S. cerevisiae deletion strains, locus YOR080W, strain dia2, active compounds read low 1.01 | S. cerevisiae deletion strains, locus YOR083W, strain WHI5, active compounds read low 1.01 | S. cerevisiae deletion strains, locus YOR106W, strain vam3, active compounds read low 1.03 | S. cerevisiae deletion strains, locus YOR136W, strain idh2, active compounds read low 1 | S. cerevisiae deletion strains, locus YOR144C, strain elg1, active compounds read low 0.993 | S. cerevisiae deletion strains, locus YOR184W, strain ser1, active compounds read low 1.01 | S. cerevisiae deletion strains, locus YOR231W, strain MKK1, active compounds read low 0.996 | S. cerevisiae deletion strains, locus YOR265W, strain rbl2, active compounds read low 0.999 | S. cerevisiae deletion strains, locus YOR270C, strain vph1, active compounds read low 0.985 | S. cerevisiae deletion strains, locus YOR290C, strain snf2, active compounds read low 0.946 | S. cerevisiae deletion strains, locus YOR316C, strain cot1, active compounds read low 1 | S. cerevisiae deletion strains, locus YPL051W, strain arl3, active compounds read low 1.01 | S. cerevisiae deletion strains, locus YPL055C, strain LGE1, active compounds read low 1.04 | S. cerevisiae deletion strains, locus YPL078C, strain atp4, active compounds read low 1.04 | S. cerevisiae deletion strains, locus YPL106C, strain sse1, active compounds read low 0.937 | S. cerevisiae deletion strains, locus YPL240C, strain hsp82, active compounds read low 1 | S. cerevisiae deletion strains, locus YPL256C, strain CLN2, active compounds read low 0.99 | S. cerevisiae deletion strains, locus YPR119W, strain clb2, active compounds read low 1 | S. cerevisiae deletion strains, locus YPR141C, strain kar3, active compounds read low 1.01 | S. cerevisiae deletion strains, locus YPR163C, strain tif3, active compounds read low 0.992 | S. cerevisiae deletion strains, locus YPR167C, strain met16, active compounds read low 0.999 | S. cerevisiae deletion strains, strain wtn01, active compounds read low 1.01 | S. cerevisiae strains, strain wild type, active compounds read low 1.01
